Screens (PubChem)
Shown are actives, neighbours in structure and some others; about 21% of the full set was active somewhere.
Shiga toxin inh – blocks Shiga toxin action in Vero cells | Vero cells, Shiga toxin protein synthesis inhibition reporter | actives 9.2% (n = 290,000) | inhibition, % at 38.7 µM; in the data active = inhibition mostly above about 28%, no sharp cut-off; inactive = mostly below about 43%; also: 0% is about no effect
Pf growth 96h – P. falciparum growth inhibition at 96 hours; Potency, µM (doses to about 28.7 µM), inactives show at the highest dose activity change, negative = inhibition, usual class: inhibitors; actives 6.9% (n = 320,000); P. falciparum luciferase reporter growth, 96 h; also: potency is read from the fitted curve at half-maximal effect; % is scaled to controls: 0 for no effect and ±100 for the full control effect
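Luminescence readout: decreased luciferase signal marks inhibited growth of reporter-expressing P. falciparum in infected red cells (2% hematocrit, 0.05% parasitemia final), exposed to compound two generations (96 h, 37 C, 5% CO2).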
Pf growth 48h – P. falciparum growth inhibition at 48 hours (one generation); P. falciparum luciferase growth in erythrocytes, 48 h; actives 5.9% (n = 310,000); Potency, µM (highest dose often 28.7 µM), without a hit: top-dose activity change, negative = inhibition, most hits filed as inhibitors; AID 504832; also: potency is read from the fitted curve at half-maximal effect; % is scaled to controls: 0 for no effect and ±100 for the full control effect
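First compound was added to culture medium, then infected red cells at 0.1% parasitemia and 2% hematocrit (final). After incubation at 37 C under 5% CO2, luciferase detection reagent was dispensed and light output recorded.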
Cycloheximide cs – counter-screen for Shiga toxin inhibitors: cycloheximide protein synthesis inhibition | cell reporter, cycloheximide protein synthesis inhibition counterscreen | max response, % | actives 12% (n = 300,000); in the data active = max response mostly above about 13%, no sharp cut-off; inactive = mostly below about 14%; also: read at 38.3 µM for the half of the compounds with a filed dose; 0% is about no effect
* hit, by the source's call; i = inactive; ? = inconclusive; . = no result given; + = active, no number. Unless noted, calls follow the shape of the dose curve; as a rule, active = well fitted inhibition curve with a large enough effect; inconclusive = small, poorly fitted or top-dose-only effect, or another doubt; inactive = no such curve, though single readings can be large or run the other way.

SMILES | Shiga toxin inh | Pf growth 96h | Pf growth 48h | Cycloheximide cs
COc1ccc(C(=O)N2CCC(C(=O)N3CCN(Cc4ccccc4)CC3)CC2)cc1 | -5 | -11% | -26% | -1
COc1ccc(C(O)c2ccccc2OP(=O)(N(C)C)N(C)C)cc1 (stereo not drawn) | 9 | -16% | -1% | -3
CC(C(=O)Nc1ccccc1-c1ccccc1)N1CCN(S(=O)(=O)c2ccccc2)CC1 (stereo not drawn) | -7 | 9.3µM* | 6.6µM* | -3
Cc1ccc2c(c1)[C@@H]1CN(C)CC[C@@H]1N2S(=O)(=O)c1ccc(F)cc1 | -13 | ? | -18% | -2
O=C(Oc1cccc(NC(=O)c2ccco2)c1)c1cccc(S(=O)(=O)N2CCCC2)c1 | 25 | 3% | 32% | 18*
Cc1nnc2ccc(-c3cccc(NS(=O)(=O)c4ccccc4Cl)c3)nn12 | . | ? | 12µM* | .
Cc1cccc(S(=O)Cc2ccc(C(=O)N3CCN(C(=O)c4ccco4)CC3)o2)c1 (stereo not drawn) | -14 | -4% | -6% | -10
COc1ccc2c(c1)N(C(=O)CN1C(=O)C3CCCCC3C1=O)C(C)(C)C=C2C (stereo not drawn) | -4 | 12% | 12µM* | -3
COc1ccc(/C(C)=N/N2CCCCC2)c(O)c1 | 29 | 18% | 28% | 12*
COc1ccc(S(=O)(=O)NC(C)C(=O)NCc2ccccn2)cc1Cl (stereo not drawn) | 3 | 0% | 4% | -4
COC(=O)C1=CNC=C(C(=O)OC)C1c1cccc2ccccc12 | -4 | 6% | 12µM* | 7
COc1ccccc1N1CCN(/N=C(\C)c2ccc(O)cc2)CC1 | 43* | 171% | 75% | 28*
CC(C)(C)c1[nH]nc2c1C(Cc1ccccc1)C(C#N)=C(N)O2 (stereo not drawn) | 12 | -22% | 10µM* | 1
CCCCOC(=O)Nc1cccc(Cl)c1C | 87* | . | 116% | 22*
Cc1ccccc1OCCn1c(=S)[nH]c2ccccc21 | -5 | 3% | ? | -2
O=C(COc1ccc(F)cc1)NN1C(=O)CSC1=S | 26 | 66% | 40% | -6
COc1ccc(/C=C2\SC(=O)N(CCNC(=O)CCS(=O)(=O)c3ccc(C)cc3)C2=O)cc1 | 110* | 16% | 156% | 70*
CCc1cc2c(=O)[nH]c(N3CCCC3)nc2s1 | + | 88% | 92% | 28*
O=C(/C=C/Nc1cccc(O)c1)c1ccccc1 | 16 | i | 328% | 15
Cc1cc(C)c2c(NC(=O)CCl)nn(C)c2n1 | 26 | 1.9µM* | 3.7µM* | 26
CC1(c2ccc3ccccc3c2)NC(=O)N(CC(=O)NCC(C)(C)N2CCOCC2)C1=O (stereo not drawn) | . | -2% | -24% | .
Cn1c(=NC(=O)c2ccccc2[N+](=O)[O-])sc2cccc(F)c21 | 162* | 236% | 151% | 63*
O=C(NCc1ccco1)c1ccc(Br)s1 | -7 | . | -7% | 15
CCNc1nc(NCC)n2c(SC(C(=O)Nc3cc(C)ccc3C)c3ccccc3)nnc2n1 (stereo not drawn) | 2 | 12µM* | ? | -3
CCn1c(C(C)NC(=O)c2ccc(OC)c(OC)c2)nc2ccccc21 (stereo not drawn) | 70* | ? | 2% | 18*
SMILES | Shiga toxin inh | Pf growth 96h | Pf growth 48h | Cycloheximide cs
O=C(C1CCCN(S(=O)(=O)c2ccc(F)cc2)C1)N1CCCCC1 (stereo not drawn) | 22 | ? | -22% | 4
O=C(COc1ccccc1[N+](=O)[O-])Nc1ccc2c(c1)CCC2 | . | 192% | 86% | .
COc1ccc(Nc2nc(N3CCOCC3)nc(N3CCOCC3)n2)cc1Cl | 1 | 8% | -28% | -3
CCn1c(=O)n(CC)c2cc(S(=O)(=O)Nc3cc(C)cc(C)c3C#N)ccc21 | -4 | . | ? | -5
N/C(=N\OC(=O)c1ccc2c(c1)OCO2)c1cccnc1 | 58* | 77% | -23% | 21*
Cc1ccc(S(=O)(=O)NCC(=O)OCC(=O)c2cccs2)cc1 | -14 | 13µM* | -2% | 4
CN(C)S(=O)(=O)c1ccc(C(=O)OCC(=O)c2csc(N3CCCCC3)n2)cc1 | . | 3% | 18% | .
CCOC(=O)C1=C(COC(=O)c2nc(Cl)ccc2Cl)NC(=O)NC1C (stereo not drawn) | . | -1% | 26% | .
Clc1ccc(-c2csc(N3CCC(c4ccccc4)C3)n2)cc1 (stereo not drawn) | 95* | 94% | 122% | 19
CC(=O)Nc1ccc(OCC(=O)c2cc(C)ccc2C)cc1 | -6 | 9.3µM* | . | -2
Cc1nc(N2CCC(C)CC2)c2c(C)c(C(=O)O)sc2n1 | 13 | -6% | 9% | -2
Brc1cc2c(cc1COc1ccc(-c3nn[nH]n3)cc1)OCO2 | -49 | 10% | 16% | 30*
CC1CC(OC(=O)c2ccccc2O)CC(C)(C)C1 (stereo not drawn) | . | -3% | -6% | .
